# Shown are actives, neighbours in structure and some others; about 12% of the full set was active somewhere.
# ROMK primary: human ROMK K+ channel modulation, primary screen. Tet-inducible ROMK, thallium flux fluorescence; actives lie on both sides. B-score at 10 µM. 2% of 130,000 active. AID 1918;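 active = signal ratio slope over the read window, or its plate-corrected B-score, at least 3 SD from the plate mean, either direction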;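 note: B-score of the F/F0 ratio slope over 7 to 12 s after thallium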
# Target sequence (P48048 whole entry, looked up): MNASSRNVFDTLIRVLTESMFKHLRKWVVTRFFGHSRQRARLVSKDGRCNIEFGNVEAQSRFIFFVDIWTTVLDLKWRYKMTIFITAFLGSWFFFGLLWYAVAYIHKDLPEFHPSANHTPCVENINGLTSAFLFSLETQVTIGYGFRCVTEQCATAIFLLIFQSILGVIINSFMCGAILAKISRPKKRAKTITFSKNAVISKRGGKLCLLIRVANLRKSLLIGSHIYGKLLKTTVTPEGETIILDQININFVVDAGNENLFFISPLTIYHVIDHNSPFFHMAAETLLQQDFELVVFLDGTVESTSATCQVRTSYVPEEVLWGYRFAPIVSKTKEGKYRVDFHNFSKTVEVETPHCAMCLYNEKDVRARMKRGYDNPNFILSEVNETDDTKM
# KCC2 mod: modulators of human KCC2 chloride dependent transport; Q9H2X9; KCC2 cells, thallium flux FluoZin-2 fluorescence; B-score of Tl+ flux slope (higher = more flux/activation; lower = inhibition) at 10 µM; 2.2% of 190,000 active; AID 1456;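 active = thallium flux slope and its plate-corrected score both differing from the plate sample mean at a set confidence after two filtering rounds, in either direction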;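 note: slope of fluorescence scaled to starting intensity during 10 to 20 s after thallium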
# WT yeast gro inh: growth inhibition of WT yeast, mitochondrial fusion screen; 2.1% of 190,000 active; AID 1362; inhibition, % at 10 µM; mitochondrial fusion phenotypic screen, WT strain; in the data active = inhibition above about 58%; tested in S. cerevisiae
# Lmaj promast: reduces viability of Leishmania major promastigotes; inhibition, % at 10 µM; resazurin fluorescence viability; AID 1063; 9% of 200,000 active; in the data active = inhibition above about 50%;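 note: promastigotes grown with compound for 44 hours at 28 °C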
# Calpain2 inh: blocks pig calpain II enzyme activity | purified calpain II, fluorogenic peptide substrate, 30 min | inhibition, % at 16 µM | 0.37% of 220,000 active;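 active = inhibition above about 50%, limit read from the data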
# KCC2 sec1: confirmation of human KCC2 transport modulators | shares compounds with KCC2 mod | 15% of 3,700 active | HEK293-KCC2, thallium flux, FluoZin2 fluorescence; hits give high values | AID 1713 | normalised thallium flux (F/F0 slope) at 10 µM;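 active = thallium flux slope above the same plate's solvent-only control mean plus 3 SD; inconclusive = the two replicate wells disagree; inactive = no significant difference from solvent-only control wells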
# KCC2 bumet counter: bumetanide-insensitive thallium flux in KCC2 cells with ouabain, counter-screen. 49% of 3,700 active. AID 1714. normalized thallium flux at 10 µM. HEK293-KCC2 + bumetanide/ouabain, thallium flux FluoZin2; hits give high values. shares compounds with KCC2 mod;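 active = thallium entry rate above the same plate's blocked-transporter control wells by more than 3 SD; inconclusive = the two repeat wells disagree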;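 note: raw slope of fluorescence over initial fluorescence between 10 and 20 s after thallium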
# KCC2 sec2: confirmation of human KCC2 transport modulators; 23% of 3,700 active; shares compounds with KCC2 mod; HEK293-KCC2, thallium flux FluoZin2 fluorescence; actives lie on both sides; F/F0 rise rate, 10–20 s post-thallium; normalized thallium flux at 10 µM;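 active = thallium flux slope more than 3 SD above or below the plate's solvent-only control mean, mostly below; inconclusive = the two repeat wells disagreed; inactive = no significant shift from solvent-only controls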
# HEK counter1: parental HEK flux effect, counter-screen; thallium flux rate (normalised fluorescence) at 10 µM; HEK293 parental cells, thallium flux FluoZin2, ouabain; baseline-ratio fluorescence slope, 10–20 s after thallium; shares compounds with KCC2 mod; 46% of 3,700 active; AID 1716;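 active = thallium flux rate significantly above the same plate's solvent-only control wells, beyond their mean plus 3 SD; inconclusive = the two replicate wells gave conflicting results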
# KCC2 retest ouab: KCC2 (human) modulation, ouabain retest; shares compounds with KCC2 mod; AID 1717; 48% of 3,700 active; HEK293-KCC2, thallium flux FluoZin2 fluorescence; bidirectional: low = inhibitor, high = activator; raw Tl+ flux slope (below DMSO = inhibition, above = activation) at 10 µM;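 active = thallium flux slope beyond 3 SD from same-plate DMSO control mean in most replicates, usually higher, sometimes lower; inconclusive = repeat tests gave conflicting results; inactive = no significant difference from controls in most replicates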;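 note: slope of initial-normalized fluorescence between seconds 10 and 20 after thallium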
# HEK293 Tl flux2: parental HEK flux effect, counter-screen 2. shares compounds with KCC2 mod. 33% of 3,700 active. thallium flux slope at 10 µM. AID 1718. HEK293 parental, thallium flux FluoZin-2 fluorescence slope;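 active = thallium flux slope above the same plate's solvent-control mean plus 3 SD in both duplicate wells; inconclusive = duplicate wells that disagreed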;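 note: run without ouabain in cells lacking the KCC2 cotransporter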
# A number is an active result; i = inactive; ? = inconclusive; nt = no result shown.
SMILES,ROMK primary,KCC2 mod,WT yeast gro inh,Lmaj promast,Calpain2 inh,KCC2 sec1,KCC2 bumet counter,KCC2 sec2,HEK counter1,KCC2 retest ouab,HEK293 Tl flux2
Cc1c(C(=O)Nc2ccccc2C(=O)N2CCCC2)cccc1[N+](=O)[O-],i,i,i,i,i,nt,nt,nt,nt,nt,nt
O=C(O)c1ccc(N2CCCCS2(=O)=O)cc1,i,nt,i,i,i,i,i,0.0261,i,i,i
CC(Sc1nnc2ccccn12)C(=O)Nc1ccc2c(c1)OCCO2 (configuration not stated),i,nt,i,i,i,i,i,i,i,i,i
Cc1cc(/C(N)=N/OC(=O)c2ccc(Cl)cc2)no1,nt,i,nt,nt,i,nt,nt,nt,nt,nt,nt
Cc1ccc(C2CC(C(F)(F)F)n3nc(C(=O)NCC4CCCO4)cc3N2)cc1 (configuration not stated),nt,-4.2,nt,i,i,i,i,i,i,i,i
O=C(CN1N=C(c2ccccc2)CCC1=O)NCc1cccs1,i,i,i,i,i,nt,nt,nt,nt,nt,nt
CC(=O)NCCC(=O)NCc1ccc(F)cc1,i,i,nt,i,i,nt,nt,nt,nt,nt,nt
O=C(NNC(=S)NC(=O)c1ccco1)c1ccc(F)cc1,nt,60,nt,nt,i,0.026,0.063,?,0.035,0.043,0.019
COc1ccc(C(=O)O)cc1S(=O)(=O)NCCc1ccccn1,nt,i,nt,nt,i,nt,nt,nt,nt,nt,nt
Cc1ccc(/C=N/n2c(-c3ccc(Cl)cc3)n[nH]c2=S)s1,i,10.4,i,i,i,i,0.0121,i,0.0161,?,0.0151
CNC(=S)N=Nc1c(O)[nH]c2ccccc12,i,4.1,i,i,i,i,0.021,i,0.011,i,0.012
COc1cc(OC)cc(C(=O)NC(=S)N2CCCCCC2)c1,i,74,i,i,i,0.034,0.11,0.04,0.062,0.083,0.021
CCOC(=O)N1CCN(C(=O)C(NS(=O)(=O)c2cccc3nsnc23)c2ccccc2)CC1 (configuration not stated),nt,i,i,i,i,nt,nt,nt,nt,nt,nt
Cc1ccc(-n2cccc2/C=N/n2cnnc2)cc1Cl,i,nt,i,i,i,i,i,i,i,i,i
Cc1occc1-c1nnc(SCC(=O)N2CCc3ccccc32)o1,nt,i,i,i,i,nt,nt,nt,nt,nt,nt
COc1ccc(C2CC(c3ccccc3)=NN2S(=O)(=O)c2ccccc2)cc1 (configuration not stated),nt,i,nt,nt,i,nt,nt,nt,nt,nt,nt
O=C1NC[C@H](Cc2ccc(O)cc2)N(CC2CCCCC2)C1=O,nt,i,nt,nt,i,nt,nt,nt,nt,nt,nt
CCOc1ccc(NC(=O)CSc2ccccc2N)cc1,i,i,i,i,i,nt,nt,nt,nt,nt,nt
O=C(OCc1cc(Cl)ccc1OC(F)F)c1cc(S(=O)(=O)O)ccc1O,i,i,i,i,i,nt,nt,nt,nt,nt,nt
COc1ccc(Cc2nnc(NS(=O)(=O)c3ccc(Cl)cc3)s2)cc1OC,i,i,i,i,i,nt,nt,nt,nt,nt,nt
Cc1[nH]c(=S)sc1Cc1ccc(F)cc1,i,40,i,i,i,i,0.12,0.084,0.089,0.1,0.067
Cc1ccc(O)c(NC(=O)c2cc3nc4c(c(C(F)(F)F)n3n2)CCc2ccccc2-4)c1,nt,nt,i,i,i,nt,nt,nt,nt,nt,nt
O=C(NNC(=S)NC(=O)c1sc2ccccc2c1Cl)c1ccc(Cl)cc1,i,25.3,i,i,i,0.0169,0.0533,?,0.037,0.0518,0.0132
O=C(OCn1ncc(Cl)c(Cl)c1=O)c1ccccc1Cl,nt,-4.3,i,101,i,i,i,i,?,0.015,i
COc1ccc(-c2csc(NC(=O)CSc3ncn[nH]3)n2)cc1OC,i,i,i,i,i,nt,nt,nt,nt,nt,nt
SMILES,ROMK primary,KCC2 mod,WT yeast gro inh,Lmaj promast,Calpain2 inh,KCC2 sec1,KCC2 bumet counter,KCC2 sec2,HEK counter1,KCC2 retest ouab,HEK293 Tl flux2
CC1CCN(C(=O)CSc2ccc(-c3ccccc3)nn2)CC1,i,-3.16,i,i,i,?,i,i,i,0.0158,i
COc1ccc(S(=O)(=O)N2CCCCC2)cc1NC(=O)CSc1ncnc2ccccc12,nt,-3.3,i,i,i,i,i,i,?,0.015,i
N#Cc1c2n(c3c(=O)n(Cc4ccc(Cl)cc4)cnc13)CCCCC2,i,nt,i,i,i,i,i,0.0234,?,0.0137,i
CC(C(=O)N1CCc2ccccc21)n1cccc1 (configuration not stated),i,i,i,i,i,nt,nt,nt,nt,nt,nt
COc1ccc(CN2CCC(C(=O)N(C)CCc3ccc(OC)c(OC)c3)CC2)c(OC)c1,nt,i,i,i,i,nt,nt,nt,nt,nt,nt
CCC1CCCCN1C(=O)CSc1nnc(-c2c[nH]c3ccccc23)o1 (configuration not stated),i,-3.3,i,i,i,i,i,i,i,0.022,?
CC1OC(O[C@H]2CC[C@]3(C)C4C=C[C@]56OC[C@@]7(CC[C@@H](C)[C@H](C)C75)[C@H](O)C[C@@]6(C)[C@]4(C)CC[C@H]3C2(C)C)C(OC2OC(CO)C(O)C(O)C2OC2OCC(O)C(O)C2O)C(O)C1O (some centres not stated),nt,39,nt,nt,i,0.013,0.046,i,i,?,i
CCOc1cc(CNn2nnnc2N)cc(Cl)c1OCC(=O)NC(C)(C)C,nt,i,i,i,i,i,i,i,i,i,i
CCN(CC)S(=O)(=O)c1ccc(NC(=O)CSc2ncnc3ccccc23)cc1,i,-5.2,i,i,i,i,i,?,i,0.013,i
Cc1ccc2c(c1)c1c3n2CCN(C(=O)C2CC2)C3CCC1 (configuration not stated),nt,nt,i,i,i,nt,nt,nt,nt,nt,nt
CCOC(=O)n1c(O)c(N=NC(N)=S)c2cc(C)ccc21,nt,17.8,nt,nt,i,i,0.0384,?,0.0143,0.0311,0.0163
COC(=O)CSc1cc(SCC(=O)OC)c(C#N)c(SCC(=O)OC)c1,nt,-3.2,i,64,i,i,i,i,?,i,i
COc1ccc(NC(=O)NCCCN2CCCCC2C)cc1 (configuration not stated),i,nt,i,i,i,i,i,i,i,i,i
Cc1nonc1OCCNc1ccc([N+](=O)[O-])cc1,i,i,i,i,i,nt,nt,nt,nt,nt,nt
COc1ccc(-c2nnc(SCC(=O)NC(=O)NCc3ccco3)o2)cc1,nt,nt,i,i,i,nt,nt,nt,nt,nt,nt
O=C(NNC(=O)c1ccccc1Br)c1ccccc1Cl,i,i,i,i,i,nt,nt,nt,nt,nt,nt
CNC(=S)N/N=C/c1c(C)nn(-c2ccccc2)c1Cl,i,i,i,i,i,nt,nt,nt,nt,nt,nt
COc1cc(/C=C(\C#N)C(=O)Nc2ccc3c(c2)OCCO3)ccc1O,nt,i,nt,nt,i,nt,nt,nt,nt,nt,nt
CCc1ccccc1NC1c2ccccc2C(=O)N1Cc1ccco1 (configuration not stated),nt,i,i,i,i,nt,nt,nt,nt,nt,nt
O=C(Nc1ccc(Nc2ccccc2)cc1)c1ccc(Br)o1,nt,-5.72,i,i,i,?,i,i,i,0.0132,?
O=S(=O)(c1ccc(F)cc1)N1CCC(O)(c2ccc3c(c2)OCO3)CC1,nt,-4.33,i,i,i,i,i,i,i,0.0151,i
